GLP1R cytotox: cytotoxicity in counter-screen for GLP-1R inverse agonists; Potency, µM (highest dose often 38.3 µM), for inactives: at the highest dose activity change, negative = inhibition, hits mostly inhibitors; HEK293 cAMP-luciferase reporter cells, luminescence, 24 h; 410,000 compounds, 0.13% hits; AID 624418;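 further: loss of luciferase light is scored as toxicity; on the % scale 0 is the no-effect control and ±100 the full control effect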
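Seeding density was 200 cells/uL; after overnight-length (12 h) culture, 23 nL compounds went on for 24 h at 37 °C. Readout used a luciferase detection reagent, luminescence taken after 12 min at room temperature.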
GLP-1R agonist: agonists of human GLP-1 receptor. P43220. 380,000 compounds, 0.007% hits. Potency, µM (titrated, usually from 45.6 µM), without a hit: at the highest dose activation, actives largely listed as activators. HEK293 GLP-1R CRE-luciferase, luminescence, 4-6 h; cells express a hypersensitive GLP-1R form; further: % of control where 0% means no effect
Target sequence (P43220 whole entry, looked up): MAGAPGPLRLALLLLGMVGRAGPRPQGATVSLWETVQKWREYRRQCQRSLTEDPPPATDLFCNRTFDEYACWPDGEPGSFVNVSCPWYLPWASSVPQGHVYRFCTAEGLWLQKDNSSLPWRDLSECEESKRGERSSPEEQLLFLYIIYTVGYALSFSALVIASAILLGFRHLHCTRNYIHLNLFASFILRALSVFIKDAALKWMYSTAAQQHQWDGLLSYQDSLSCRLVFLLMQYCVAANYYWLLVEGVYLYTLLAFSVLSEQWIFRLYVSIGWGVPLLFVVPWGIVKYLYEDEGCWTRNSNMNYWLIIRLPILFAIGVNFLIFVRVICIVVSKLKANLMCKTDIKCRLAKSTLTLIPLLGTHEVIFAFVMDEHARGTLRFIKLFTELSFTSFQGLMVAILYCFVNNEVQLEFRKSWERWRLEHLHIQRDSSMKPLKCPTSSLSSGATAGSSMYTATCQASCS
GLP1R inv ag: inverse agonists of human GLP-1 receptor; 410,000 compounds, 1.6% hits; Potency, µM (doses to about 38.3 µM), for inactives: at the top dose activity change, negative = inhibition, actives largely listed as inhibitors; P43220; HEK293 GLP-1R CRE-luciferase, luminescence, 24 h; GLP-1R form is constitutively active; AID 624417; further: on the % scale 0 is the no-effect control and ±100 the full control effect; nearly all actives have a fitted effect of over 55% in size
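Readout was luciferase luminescence, measured 12 min after detection reagent at room temperature. Beforehand, GLP-1R reporter HEK293 cells had sat 12 h, then received compounds for 24 hr at 37 deg C.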
BRCA1 expr act: activators of BRCA1 expression | Potency, µM (doses to about 46.1 µM), without a hit: top-dose activation, usual class: activators | MCF7-BRCA1-FFLuc reporter, luminescence, 48 h; response scale: scaled: vehicle 0%, 10 µM genistein 100% | 380,000 compounds, 1.1% hits; further: nearly all actives have a fitted effect of over 80% in size
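Activators of BRCA1 expression were detected as increased firefly luciferase luminescence in engineered MCF7 cells after 48 h compound incubation. Signals were scaled to genistein 10 microM as full activation.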
* hit, by the source's call; ? = inconclusive; nt = no result given; [ ] = another dose, or the depositor's remark. An excerpt weighted towards active compounds, which were near 2.6% of everything screened. The call rests on the fitted dose curve; in most records, active means well fitted curve in the direction sought with a large enough effect; inconclusive means small, poorly fitted or top-dose-only effect, or another doubt; inactive means no such curve, though single readings can be large; an effect the other way counts as inactive or inconclusive. Potency means the concentration at half of the fitted maximal effect.

SMILES	GLP1R cytotox	GLP-1R agonist	GLP1R inv ag	BRCA1 expr act
Cn1c(=N)n(CC(=O)c2ccccc2)c2ccccc21	-18%	-1%	11µM*	-52%
COc1ccc(-c2nc(CSCC(=O)N3CCN(c4cccc(C)c4C)CC3)c(C)o2)cc1OC	-14%	nt	10µM*	nt
Cc1ccc(Cc2c(-c3ccc(Cl)cc3)nc3c(Cl)cc(C(F)(F)F)cn23)cc1	-3%	-6%	2%	10%
CC(C)(C)c1ccc(C(=O)N2CCC(=O)N(C(COCc3ccccc3)Cc3ccccc3)CC2)cc1 (centres undefined)	?	7%	?	-64%
COc1ccc2c(c1)CC(N1CCN(C)CC1)c1cc(OC)ccc1S2 (centres undefined)	?	9%	2.5µM*	-95%
c1ccc(CSc2ccc(-c3ccco3)nn2)cc1	0%	7%	?	3.2µM*
CCCCOc1ccc2c(c1)C(=O)c1cc(O)ccc1-2	18%[7.66 µM]	?	79%[7.66 µM]	3.5µM*
CCC(=O)NC(c1ccccc1)c1c(OC(C)=O)ccc2ccccc12 (centres undefined)	7%	6%	?	-61%
O=[N+]([O-])c1ccc(CSc2nc3ccccc3[nH]2)cc1	0%	3%	-13%	4µM*
COc1ccc2oc(C(=O)NCc3ccccc3CN3CCCC3)c(C)c2c1	14%	10%	?	-16%
C=C(C)CNC(=S)N/N=C/C1=CCC2CC1C2(C)C (centres undefined)	?	0%	5µM*	-21%
CC(C)NC(=S)N/N=C/C1=CCC2CC1C2(C)C (centres undefined)	?	17%	8.9µM*	-18%
CCN(CC)S(=O)(=O)c1cccc(NC(=O)CNC2CCCCCC2)c1	-4%	-7%	7.9µM*	-8%
CCc1ccc2nc(SCC(=O)Nc3nnc(C)s3)c(C)cc2c1	4%	1%	2%	2%
CCCCCCOc1ccc(C(=N)N(CCCC)CCCC)c2ccccc12	nt	-8%	nt	nt
CCOc1ccc(S(=O)(=O)n2cc(-c3ccc(F)cc3)c(N)n2)cc1	3%	1%	?	-24%
O=C(c1ccc(Cl)s1)N1CCc2ccccc21	3%	-3%	?	11µM*
CCCSc1cc(N2CCOCC2)nc(-c2ccccc2Cl)n1	-13%	8%	10µM*	-22%
COC(=O)CNC(=O)C1CCN(C(=O)OCc2ccccc2)CC1	3%	7%	1%	96%
Cc1ccc(C(=O)Nc2ccc3c(c2)ncn3C)cc1	1%	-7%	-18%	?
N#Cc1nc(-c2ccccc2F)oc1NCCc1ccccc1	6%	27%	-3%	?
Cc1cc(N2CCOCC2)nc2ccc(NC(=O)CCC(=O)N3CCCCC3)cc12	2%	-1%	?	84%
CC(=O)C(/C=N/c1cc(-c2ccc(C)cc2)nn1-c1ccccc1)=C(\C)O	-5%	12%	0%	4µM*
Cc1cc(C)c2nc(N3CCCC(C(=O)NCCN4CCOCC4)C3)sc2c1 (centres undefined)	15%	2%	0%	2.8µM*
O=C(NC1(Cc2ccccc2)CCN(CCCc2ccccc2)C1=O)c1ccccc1 (centres undefined)	-16%	7%	11µM*	0%
SMILES	GLP1R cytotox	GLP-1R agonist	GLP1R inv ag	BRCA1 expr act
COc1ccc(CC(=O)Nc2oc(-c3ccccc3)c(-c3ccccc3)c2C#N)cc1OC	-13%	-1%	2.2µM*	-24%
Cc1ccccc1NC(=O)Nc1ccc2c(c1)OCO2	-7%	-1%	17%	5.6µM*
CC1CCN2c3ccccc3CC3(C(=O)OC(C)(C)OC3=O)C2C1 (centres undefined)	nt	nt	nt	6%
O=C(Nc1ccc(F)c(Cl)c1)N1CCC(CN2CCOCC2)CC1	-10%	nt	-22%	nt
Oc1c(CN2CCN(c3ccccn3)CC2)cc(Cl)c2cccnc12	?	7%	0.5µM*	-93%
O=C(C[n+]1cccc(Br)c1)c1ccc(O)c(O)c1	nt	nt	nt	0%
CC(=O)NC(=S)Nc1sc2c(c1C(N)=O)CCC(C)C2 (centres undefined)	-7%	9%	3%	4.5µM*
Cc1cc(C)n2nc(SCC(=O)NC3CCCCC3)nc2n1	9%	11%	19%	23%
c1ccc(OCCSc2ncnc3nc[nH]c23)cc1	-12%	13%	49%	8.9µM*
CC(O)CNCCCOc1ccc(Cl)cc1C(C)(C)C (centres undefined)	?	0%	1.6µM*	-67%
CC(=O)c1c(N2CCN(C)CC2)nc(=S)n(Cc2ccccc2)c1C	-4%	-1%	18%	-22%
CCN(CC)C(=O)[C@H]1C[C@H](CC(=O)NC(C)(C)C)C(=O)N2CCc3c([nH]c4cc(CCC(=O)N(C)C)ccc34)[C@]12C	-6%	0%	-3%	5%
N=c1c2c(-c3ccccc3)c(-c3ccccc3)n(Cc3ccco3)c2ncn1CCCO	?	5%	?	-32%
O=C(/C=C/c1ccc(Cl)cc1)N1CCOCC1	-10%	9%	21%	86%
Oc1ccccc1/C=N/N1CCN(c2ccccn2)CC1	5%	?	0%	10µM*
O=C(Nc1ccc(Cl)cc1)c1cc(S(=O)(=O)N2CCCc3ccccc32)ccc1F	6%	nt	?	nt
COC(=O)C(Cc1ccc(O)cc1)N1Cc2ccccc2C1=O (centres undefined)	-2%	13%	13%	10µM*
CC(C)Cc1cc(C(=O)Nc2ccc3c(c2)OCO3)no1	20%	-2%	4µM*	?
Cc1cc2cc(CN(CCN(C)C)C(=S)NCc3ccco3)c(=O)[nH]c2cc1C	-8%	16%	?	-19%
COc1ccc(NC(=O)c2cc(Cl)ccc2Cl)c([N+](=O)[O-])c1	-12%	0%	9%	-21%
O=C(Nc1ccc(N2CCN(CCOc3ccc(Cl)cc3)CC2)c(C(=O)O)c1)c1ccc(F)cc1	4%	nt	-6%	nt
Cc1noc(C)c1C(=O)NC(C)c1ccc(Cl)cc1Cl (centres undefined)	7%	9%	8%	0%
COc1cccc(CNc2nc3nc(C)c(Cl)c(C)n3n2)c1	-1%	28%	23%	11µM*
Cc1ccc(NS(=O)(=O)c2ccc3c(c2)NC(=O)CO3)cc1Cl	-10%	-1%	10µM*	-2%
CCOc1ccc(OCc2ccc(C(=O)Nc3cccnc3)o2)cc1	15%	8%	?	10%
SMILES	GLP1R cytotox	GLP-1R agonist	GLP1R inv ag	BRCA1 expr act
O=C1CCCCC1C(O)(C(=O)c1ccccc1)c1ccccc1 (centres undefined)	1%	1%	10µM*	2%
C#CCN[C@@H]1CCc2ccccc21	nt	-4%	nt	nt
Cc1cccc(NC(=O)Cn2c(=O)n(CCc3ccccc3)c(=O)c3sc4ccccc4c32)c1	-1%	nt	11%	nt
CCN1CCN(S(=O)(=O)c2ccc(Cl)c(C(=O)Nc3ccccc3N3CCCCC3)c2)CC1	-28%	16%	10µM*	-55%
Cc1ccc(S(=O)(=O)c2ccc(C)cc2)cc1	-22%	-8%	-6%	-1%
S=C(NCCc1ccccc1)N1CCc2ccccc2C1	?	14%	?	10µM*
